The values that follow come from PubChem BioAssay AID652001 (The Scripps Research Institute Molecular Screening Center, 2013).

This test addresses Acyl-protein thioesterase 2 (Homo sapiens) (UniProt O95372). Nature of the test: LYPLA2 enzyme kinetics with inhibitors – biochemical, substrate-based fluorescence, Ki, Km, Vmax, late-stage follow-up (AID 652001). The settings on record: recombinant LYPLA2, resorufin acetate hydrolysis fluorescence, measured here: LYPLA2 (no test compound); Km: enzyme Km; Vmax: enzyme Vmax.

Sequence of Acyl-protein thioesterase 2 (Homo sapiens) (O95372 whole entry, looked up): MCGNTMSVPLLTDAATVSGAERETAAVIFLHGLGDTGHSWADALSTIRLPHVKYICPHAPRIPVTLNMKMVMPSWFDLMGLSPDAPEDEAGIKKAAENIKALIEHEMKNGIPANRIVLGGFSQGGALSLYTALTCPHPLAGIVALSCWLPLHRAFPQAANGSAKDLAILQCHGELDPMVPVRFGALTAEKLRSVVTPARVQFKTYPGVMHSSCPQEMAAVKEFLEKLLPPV

In the case of `COc1ccc(N2CCN(C(=O)c3cc4c(s3)-c3ccccc3S(=O)(=O)C4)CC2)cc1`, the Km came out at 24.4 µM and the Vmax came out at 13.8 nM.

By Km is commonly meant the substrate concentration at which the rate is half of its maximum.
